Among the test systems are NCI-H23 lung; NCI-H226 lung; HOP-62 NSCLC; NCI-H460 lung; HOP-92 NSCLC; NCI-H522 lung; A549/ATCC NSCLC; 786-0 renal; COLO 205 colon.
Experiment in all cases: NCI-60 one-dose screen, 48 h (100 = growth as untreated, 0 = no growth, -100 = all killed)
Details in all cases: 10 µM unless noted

The panel holds about 83,000 compounds, 20% with a hit somewhere; the sample as a whole holds those more often.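 For each line, cells grew in 96-well plates with the test compound present at a single concentration for 48 hours.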 A number with no mark means an inactive call. Active and inactive are the calls of the source. How the source made its calls: active means growth percent below 10; inactive means the rest.

For the molecule `Cc1ccc(C)n1-c1ccccc1-n1c(C)ccc1C`, the growth in the assay with NCI-H23 lung is 107%; in the assay on NCI-H226 lung, 97.8%; in the assay on HOP-62 NSCLC it was 112%; in the assay with NCI-H460 lung, 105%; with HOP-92 NSCLC, 92.4%; in the assay on NCI-H522 lung, 96.5%. The growth with A549/ATCC NSCLC is 101%; with 786-0 renal, 101%; in the assay on COLO 205 colon, 114%.

With `COc1cc(-c2csc(NC(=O)c3ccc(N4CCOCC4)c(C(F)(F)F)c3)n2)cc(OC)c1OC`, the growth is 15.7% in the assay on NCI-H23 lung; 41.6% with NCI-H226 lung; 34.2% in the assay with HOP-62 NSCLC; 46.2% in the assay with NCI-H460 lung; 57.6% in the assay on HOP-92 NSCLC; 14.3% in the assay on NCI-H522 lung. Moreover, the growth in the assay on A549/ATCC NSCLC was 31.9%; in the assay with 786-0 renal, 37%; in the assay with COLO 205 colon, 18.9%.

As to `C=C(C)[C@@H]1CC[C@]2(C(=O)N3CCOCC3)CC[C@]3(C)[C@H](CC[C@@H]4[C@@]5(C)C/C(=C/c6ccncc6)C(=O)C(C)(C)[C@@H]5CC[C@]43C)[C@@H]12`, the growth with NCI-H23 lung was 61.7%; with NCI-H226 lung, 42.9%; in the assay with HOP-62 NSCLC, 80.8%; in the assay on NCI-H460 lung, 49.7%; with HOP-92 NSCLC, 39.5%; with NCI-H522 lung, 50.3%. The values for the growth with A549/ATCC NSCLC, in the assay with 786-0 renal and with COLO 205 colon were 42.4%, 76.4% and 51.5%, respectively.

With `CCOC(=O)C(=O)C(C(=O)OCC)c1ccccc1` (configuration not stated), the growth in the assay with NCI-H23 lung was 107%; in the assay with NCI-H226 lung, 107%; with HOP-62 NSCLC, 107%; in the assay with HOP-92 NSCLC, 107%; in the assay on NCI-H522 lung, 101%; in the assay on A549/ATCC NSCLC it was 122%. Also, the growth in the assay with 786-0 renal was 93.3%; with COLO 205 colon, 118%.

For the molecule `CC(C)c1ccc(C(=O)Nc2nc3ccc(O)c(CN(C)C)c3s2)cc1`, the growth was 88.9% with NCI-H23 lung; 97.1% with NCI-H226 lung; 59.5% with NCI-H460 lung; 81.7% with HOP-92 NSCLC; 79.4% in the assay with NCI-H522 lung; 89.9% in the assay on 786-0 renal. In the assay with COLO 205 colon, the growth is 84.7%.

For the molecule `O=C(Nn1c2c(sc1=NC1CC1)C(=O)c1ccccc1C2=O)c1cc2ccc1CCc1ccc(cc1)CC2`, the growth in the assay on NCI-H23 lung is 9.63% (active); with NCI-H226 lung, 64.9%; in the assay with HOP-62 NSCLC, 54.1%; with NCI-H460 lung, 53.9%; in the assay on HOP-92 NSCLC it was 95.5%; with NCI-H522 lung it was 37.3%. The results for the growth in the assay on A549/ATCC NSCLC, in the assay on 786-0 renal and in the assay on COLO 205 colon were 67.7%, 68.6% and 96.3%, respectively.

With `COc1cc2ncnc(Nc3ccc(F)c(Cl)c3)c2cc1OCC(=O)N1CCN(c2ccccc2)CC1`, the growth was 88% in the assay on NCI-H23 lung; 92.5% in the assay on NCI-H226 lung; 103% in the assay on HOP-62 NSCLC; 95.6% in the assay on NCI-H460 lung; 86.8% with HOP-92 NSCLC; 79.9% with NCI-H522 lung. Further, the values for the growth with A549/ATCC NSCLC, with 786-0 renal and in the assay on COLO 205 colon were 82.9%, 85.6% and 112%, respectively.

On to `CCOC(=O)C1=C(N)Oc2c(sc3c(F)cccc23)C1c1ccc(O)cc1` (configuration not stated), for which the growth in the assay on NCI-H23 lung was 30.8%; with NCI-H226 lung, 55.2%; with HOP-62 NSCLC, 55.4%; in the assay with NCI-H460 lung, 30.4%; in the assay on HOP-92 NSCLC it was 34.6%; with NCI-H522 lung, 26.9%. Also, the growth was 40.5% in the assay on A549/ATCC NSCLC, 59.6% in the assay with 786-0 renal and 79.5% in the assay on COLO 205 colon.

In the case of `COc1ccc(-c2nc3cc(C(=O)NCc4ccccc4)ccc3n2C2CCCCC2)cc1`, the growth in the assay on NCI-H23 lung was 99.6%; with NCI-H226 lung, 102%; in the assay on HOP-62 NSCLC it was 90.1%; in the assay with NCI-H460 lung, 72.2%; in the assay with HOP-92 NSCLC it was 92.8%; with NCI-H522 lung, 76.8%. The growth in the assay on 786-0 renal was 70.8%; with COLO 205 colon, 64.7%.

On to `Cc1ccc(/C=C2\COc3ccc(O)cc3C2=O)cc1`, for which the growth with NCI-H23 lung is 94.7%; with NCI-H226 lung it was 97.3%; with HOP-62 NSCLC, 103%; in the assay on NCI-H460 lung, 100%; in the assay on HOP-92 NSCLC, 97.4%; with NCI-H522 lung, 4.44% (active). Moreover, the growth is 89.7% with A549/ATCC NSCLC, 86.7% in the assay with 786-0 renal and 94.3% in the assay with COLO 205 colon.

As for `N#CC1=C(N)Oc2c(ccc3ccccc23)C1c1ccccc1` (configuration not stated), the growth was 25.7% in the assay with NCI-H23 lung; 61.6% in the assay with NCI-H226 lung; 12.8% with HOP-62 NSCLC; 6.31% (active) in the assay on NCI-H460 lung; 38.2% in the assay with HOP-92 NSCLC; -15.8% (active) in the assay on NCI-H522 lung. Moreover, the growth is 10.8% in the assay on A549/ATCC NSCLC, 13.5% in the assay on 786-0 renal and -49.8% (active) with COLO 205 colon.

Consider `COC12C=C/C(=C(/C(=O)OCc3ccncn3)C(=O)CCCCCCCCC3(OC)C=C/C(=C(/C(=O)OCc4ccncn4)C(=O)CCCCCCCC1)O3)O2`, for which the growth in the assay on NCI-H23 lung is -37.2% (active); in the assay with NCI-H226 lung, -71.8% (active); in the assay with HOP-62 NSCLC, 23%; with NCI-H460 lung it was 1.29% (active); in the assay on HOP-92 NSCLC, -53.6% (active); in the assay with NCI-H522 lung it was -13.1% (active). Besides, the growth in the assay on A549/ATCC NSCLC was 6.41% (active); with 786-0 renal it was -71.2% (active); in the assay on COLO 205 colon, 3.33% (active).

With `CN(C)CC1CCC(CN(C)C)C1=O` (configuration not stated), the growth was 114% in the assay with NCI-H23 lung; 101% in the assay with NCI-H226 lung; 106% in the assay with HOP-62 NSCLC; 111% with NCI-H460 lung; 100% in the assay on HOP-92 NSCLC; 95.3% in the assay with NCI-H522 lung. Besides, the growth with A549/ATCC NSCLC is 110%; with 786-0 renal, 102%; in the assay with COLO 205 colon, 103%.

Take `COc1ccc(C/C(C)=C(\c2ccc(Cl)cc2)c2ccc(OCCN3CCCCC3)cc2)cc1`: the growth with NCI-H23 lung was 91.9%; in the assay on NCI-H226 lung, 86.5%; in the assay with HOP-62 NSCLC, 102%; in the assay on NCI-H460 lung, 101%; with HOP-92 NSCLC, 87.9%; with NCI-H522 lung, 87.3%. The figures for the growth in the assay with A549/ATCC NSCLC, in the assay with 786-0 renal and with COLO 205 colon were 98.1%, 93.8% and 95.3%, respectively.

Source of the values: PubChem BioAssay (NCI).
